Compound activity as filed in PubChem BioAssay.
FAS TE block: blocks the thioesterase domain of human fatty acid synthase | 360,000 compounds, 0.67% hits | AID 602261 | P49327 | recombinant FAS-TE, OMFH fluorogenic substrate, fluorescence endpoint | inhibition, % at 15 µM;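 active = compounds whose normalised, plate-corrected inhibition of enzyme fluorescence in the single-dose primary screen is 50% or more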;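 note: 0% = DMSO with enzyme and 100% = substrate without enzyme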
Target sequence (P49327 whole entry, looked up, the tested form may be a part): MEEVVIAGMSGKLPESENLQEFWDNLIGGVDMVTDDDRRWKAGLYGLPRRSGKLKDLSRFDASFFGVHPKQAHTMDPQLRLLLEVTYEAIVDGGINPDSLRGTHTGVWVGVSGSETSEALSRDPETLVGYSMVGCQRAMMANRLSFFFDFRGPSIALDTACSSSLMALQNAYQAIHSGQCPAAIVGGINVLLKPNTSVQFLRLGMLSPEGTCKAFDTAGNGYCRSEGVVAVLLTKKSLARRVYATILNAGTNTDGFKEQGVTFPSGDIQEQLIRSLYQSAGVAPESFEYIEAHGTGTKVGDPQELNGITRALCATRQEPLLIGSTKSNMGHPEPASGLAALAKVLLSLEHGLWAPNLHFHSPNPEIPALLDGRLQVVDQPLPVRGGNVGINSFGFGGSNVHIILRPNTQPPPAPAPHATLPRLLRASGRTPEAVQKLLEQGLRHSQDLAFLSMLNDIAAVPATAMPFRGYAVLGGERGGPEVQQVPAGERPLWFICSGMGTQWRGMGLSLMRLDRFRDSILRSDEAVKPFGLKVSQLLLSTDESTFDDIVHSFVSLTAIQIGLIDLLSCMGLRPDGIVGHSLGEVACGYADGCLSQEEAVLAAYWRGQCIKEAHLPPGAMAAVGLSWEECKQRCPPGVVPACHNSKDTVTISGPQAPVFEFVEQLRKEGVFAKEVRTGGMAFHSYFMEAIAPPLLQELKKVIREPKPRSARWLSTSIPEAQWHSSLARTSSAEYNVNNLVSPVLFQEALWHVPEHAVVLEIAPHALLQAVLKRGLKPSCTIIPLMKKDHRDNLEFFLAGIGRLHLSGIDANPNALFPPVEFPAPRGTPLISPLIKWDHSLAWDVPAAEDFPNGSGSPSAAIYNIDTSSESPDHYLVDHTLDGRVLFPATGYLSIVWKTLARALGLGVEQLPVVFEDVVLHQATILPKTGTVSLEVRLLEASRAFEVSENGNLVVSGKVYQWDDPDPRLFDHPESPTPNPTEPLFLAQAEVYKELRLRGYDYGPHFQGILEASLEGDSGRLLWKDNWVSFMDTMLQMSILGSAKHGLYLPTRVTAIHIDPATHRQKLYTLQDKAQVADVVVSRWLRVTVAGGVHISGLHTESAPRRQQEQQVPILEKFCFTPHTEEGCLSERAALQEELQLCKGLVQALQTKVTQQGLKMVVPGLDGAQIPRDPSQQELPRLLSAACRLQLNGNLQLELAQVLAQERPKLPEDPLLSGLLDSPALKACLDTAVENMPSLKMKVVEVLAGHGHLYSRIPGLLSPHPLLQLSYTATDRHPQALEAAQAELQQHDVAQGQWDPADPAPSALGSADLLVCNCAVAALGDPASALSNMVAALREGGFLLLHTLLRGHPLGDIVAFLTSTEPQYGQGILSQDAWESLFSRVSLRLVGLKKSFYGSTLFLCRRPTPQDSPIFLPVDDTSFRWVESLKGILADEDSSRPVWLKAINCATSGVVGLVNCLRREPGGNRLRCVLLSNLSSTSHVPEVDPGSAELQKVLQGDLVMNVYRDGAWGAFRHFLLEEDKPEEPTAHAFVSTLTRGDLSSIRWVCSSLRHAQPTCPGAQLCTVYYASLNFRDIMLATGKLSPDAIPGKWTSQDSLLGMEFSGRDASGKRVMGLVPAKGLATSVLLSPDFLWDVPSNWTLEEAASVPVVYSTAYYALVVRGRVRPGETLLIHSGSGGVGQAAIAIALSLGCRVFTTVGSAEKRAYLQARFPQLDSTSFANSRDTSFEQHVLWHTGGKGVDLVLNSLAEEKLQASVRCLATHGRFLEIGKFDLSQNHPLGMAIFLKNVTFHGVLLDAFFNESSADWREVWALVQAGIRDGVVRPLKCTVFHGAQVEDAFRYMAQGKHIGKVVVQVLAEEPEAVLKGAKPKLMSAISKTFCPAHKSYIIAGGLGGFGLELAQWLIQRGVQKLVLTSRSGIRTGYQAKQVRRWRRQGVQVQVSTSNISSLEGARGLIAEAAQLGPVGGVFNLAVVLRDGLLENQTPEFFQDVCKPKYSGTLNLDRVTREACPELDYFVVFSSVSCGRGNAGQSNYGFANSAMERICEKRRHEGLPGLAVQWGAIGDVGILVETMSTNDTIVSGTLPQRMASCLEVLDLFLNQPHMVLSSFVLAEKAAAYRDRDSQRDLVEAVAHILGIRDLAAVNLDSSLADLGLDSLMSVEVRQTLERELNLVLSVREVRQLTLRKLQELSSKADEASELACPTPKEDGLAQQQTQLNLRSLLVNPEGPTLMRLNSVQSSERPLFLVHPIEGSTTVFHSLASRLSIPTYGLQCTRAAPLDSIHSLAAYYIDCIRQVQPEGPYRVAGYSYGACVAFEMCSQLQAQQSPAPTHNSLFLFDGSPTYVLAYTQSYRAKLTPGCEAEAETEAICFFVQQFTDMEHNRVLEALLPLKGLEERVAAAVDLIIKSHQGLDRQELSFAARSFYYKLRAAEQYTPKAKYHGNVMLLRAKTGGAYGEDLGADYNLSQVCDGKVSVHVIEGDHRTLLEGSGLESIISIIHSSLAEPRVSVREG
NadD block: inhibitors of Staphylococcus aureus NadD; purified NadD enzyme, colorimetric absorbance read-out; inhibition, % at 20 µM; 360,000 compounds, 0.78% hits; AID 602399; in the data active = inhibition above about 26%
rCAG binder: molecules binding r(CAG) RNA repeats. inhibition, % at 3 µM. 370,000 compounds, 1.3% hits. AID 651821. r(CAG) RNA repeat, TO-PRO-1 dye displacement fluorescence;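 active = inhibition above the plate cutoff, the mean of all test compounds on that plate plus 3 SD, cut at about 35% in these data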;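 note: 0% = DMSO alone and 100% = 100 µM mitoxantrone as full dye displacement; higher means more dye released from RNA so lower well fluorescence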
GRIN3A LBD mod: NR3A (human) ligand-binding domain modulation | NR3A LBD differential scanning fluorimetry, Tm shift; 0% = protein alone, 100% = glycine-bound protein | Tm shift relative to glycine control, % at 25 µM | 340,000 compounds, 2.5% hits | AID 1259313;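 active = melting temperature shift of at least 10% of the positive control shift, at one fixed dose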
rCAG bind conf: r(CAG) RNA repeat binding, confirmation | 4,300 compounds, 70% hits | TO-PRO-1 dye displacement fluorescence | inhibition, % at 3 µM | AID 652065 | shares compounds with rCAG binder;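 active = inhibition above a per-plate cutoff, the mean inhibition of sample wells plus 3 SD, cut at about 35% in these data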;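 note: loss of TO-PRO-1 fluorescence as compound displaces dye from 1x1 AA loop RNA; 0% = DMSO only wells and 100% = 100 µM mitoxantrone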
DNA CAG counter: counter-screen for rCAG RNA binders: DNA CAG dye complex inhibitors. shares compounds with rCAG binder. d(CAG) DNA oligo TO-PRO-1 dye displacement, fluorescence. inhibition, % at 3 µM. 4,300 compounds, 94% hits. AID 652068;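 active = inhibition above its plate's cutoff, the mean test-well inhibition plus 3 SD, cut at about 4.8% in these data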;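 note: 0% = DNA dye mix with DMSO and 100% = 100 µM mitoxantrone; hits displace the dye from DNA and so lower well fluorescence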
Numbers without * were called inactive; nt = not tested or not shown. The list is not random: actives were taken first. Their share in the collection is about 4.3%.

SMILES | FAS TE block | NadD block | rCAG binder | GRIN3A LBD mod | rCAG bind conf | DNA CAG counter
O=C(CSc1nc(O)cc(=O)[nH]1)Nc1ccc2c(c1)CCC2 | -3.4 | 5.0 | 48.8* | 2.3 | 12.3 | 6.0*
O=C(Nc1ccccc1)Nc1c(-c2ccc(F)cc2)nc2ncccn12 | nt | nt | 2.2 | nt | nt | nt
CC(Oc1ccc(Cl)cc1)C(=O)Nc1ccc(S(=O)(=O)Nc2nccs2)cc1 (configuration not stated) | -3.1 | 3.7 | 43.9* | -6.0 | 36.0* | 10.8*
COc1ccc(NC(=O)CSc2nc(O)cc(=O)n2-c2ccccc2)cc1 | -4.9 | 0.2 | 37.7* | -1.3 | 13.5 | 7.5*
CCOC(=O)[C@@]12CN(C(=O)OC(C)(C)C)CC=C1N(Cc1ccc(OC)cc1)C(=O)[C@H]2CC(=O)NCC1CCCCC1 | nt | nt | 1.3 | nt | nt | nt
Cc1ccnc(NC(=O)c2cccc(OC(F)F)c2)n1 | -8.1 | -3.1 | -0.9 | 0.8 | nt | nt
O=C(CCCN1C(=O)/C(=C/c2ccco2)SC1=S)Nc1cccc(C(=O)O)c1 | 1.8 | -4.8 | 67.9* | -2.2 | 45.4* | 17.0*
O=C(NC(NC(=S)Nc1ccccc1C(=O)O)C(Cl)(Cl)Cl)c1cccc([N+](=O)[O-])c1 (configuration not stated) | 7.8 | -1.9 | 56.1* | 15.8* | 60.3* | 24.4*
COc1ccc(-c2ccc3[nH]c4c(c3c2)CCN2C(=O)[C@@H]([C@H](C)O)[C@@H](N(C)C(=O)Nc3ccc(F)cc3)C[C@@H]42)cc1 | 22.6 | -2.8 | 18.4 | nt | nt | nt
O=C(O)CSc1nnc(COc2cccc3ccccc23)n1Cc1ccccc1 | 2.4 | 3.8 | 38.5* | -1.6 | 42.6* | 10.6*
COc1ccc(NC(=O)c2ccc(COCC(F)(F)F)cc2)cc1OC | -0.6 | -0.1 | -4.5 | -2.4 | nt | nt
CC(=O)Oc1ccc(/C=C(\NC(=O)c2cccc(Br)c2)C(=O)Nc2ccc(C(=O)O)cc2)cc1 | -1.9 | 0.5 | 50.0* | 0.3 | 27.0 | 6.4*
CCCCC[C@@H]1C=C(C(=O)O)[C@H](c2ccc(C)cc2)N1S(=O)(=O)c1ccc(C)cc1 | -2.1 | 1.1 | 73.7* | -1.8 | 52.7* | 17.7*
CC(=O)c1ccc(NC(=O)C(C)OC(=O)c2ccc(NS(=O)(=O)c3ccc(F)c(F)c3)cc2)cc1 (configuration not stated) | 3.0 | 2.0 | 52.6* | 11.2* | 42.6* | 17.2*
COc1ccc(/C=C/C(=O)Nc2ccc(S(=O)(=O)Nc3onc(C)c3C)cc2)cc1OC | -7.5 | -7.0 | 39.4* | -0.3 | 37.6* | 10.6*
Cc1ccccc1-c1ccc2c(c1)[C@@H]1C[C@H]3[C@@H](CN1CC2)[C@H](C)ON3C | nt | nt | 3.8 | nt | nt | nt
COc1cccc(OCC(=O)Nc2cc(NC(=O)COc3cccc(OC)c3)cc(C(=O)O)c2)c1 | -3.6 | 8.1 | 54.8* | -1.3 | 53.1* | 18.4*
COc1cc(C2CC(=O)Nc3cc(C)c(C)cc32)cc(OC)c1OC (configuration not stated) | -8.7 | -3.1 | -7.0 | -4.6 | nt | nt
O=C(O)c1ccccc1NS(=O)(=O)c1ccc(NN=Cc2ccccc2F)c([N+](=O)[O-])c1 | 20.4 | 7.2 | 84.1* | 10.0* | 92.1* | 71.5*
O=C(CNC(=O)c1ccco1)N/N=C/c1ccc(O)c([N+](=O)[O-])c1 | -10.3 | -1.1 | 5.3 | -1.4 | nt | nt
COc1cccc(OCCOc2ccc(/C=C3\C(=N)N4N=C(S(C)(=O)=O)SC4=NC3=O)cc2OC)c1 | 8.5 | 28.9 | 51.5* | 9.1 | 90.8* | 75.0*
C=CCN(CC#Cc1ccc(C(F)(F)F)cc1)CC=C | nt | nt | -0.2 | nt | nt | nt
Cc1cc(C(=O)Nc2ccc(N3CCCC3)c(Cl)c2)ccc1[N+](=O)[O-] | 39.4 | 3.7 | 3.5 | -24.9 | nt | nt
COc1ccc(C(C)=O)cc1CSC(=S)N1CCSCC1 | nt | nt | 2.8 | nt | nt | nt
O=C(CCCN1C(=O)/C(=C\c2ccco2)SC1=S)Nc1ccc(O)cc1C(=O)O | -1.1 | -2.6 | 89.7* | 1.9 | 77.9* | 42.9*
SMILES | FAS TE block | NadD block | rCAG binder | GRIN3A LBD mod | rCAG bind conf | DNA CAG counter
COc1cc(OC)c(OC)cc1/C=C/C(=O)c1ccc(NS(=O)(=O)c2ccc(C)cc2)cc1 | -1.8 | 20.5 | 46.3* | 6.8 | 38.8* | 16.0*
Cc1ccc(NC(=O)Cn2nnc(-c3ccccc3F)n2)cc1C | nt | nt | 4.6 | nt | nt | nt
CCOC(=O)c1sc(N2C(=O)C(O)=C(C(=O)c3ccco3)C2c2cccc([N+](=O)[O-])c2)nc1C (configuration not stated) | 15.8 | 13.9 | 69.6* | -2.3 | 82.1* | 50.2*
O=C(N/N=C/c1cc([N+](=O)[O-])ccc1O)C(O)(c1ccccc1)c1ccccc1 | 46.8 | 0.4 | 24.7 | 4.6 | nt | nt
CC1(C(=O)NS(=O)(=O)c2cccc(F)c2)CCN1C(=O)C1(c2ccc(Cl)cc2)CCC1 (configuration not stated) | -6.5 | -5.1 | 41.7* | nt | 31.3 | 6.7*
Cc1cc(C)c2nc(N3C(=O)C(O)=C(C(=O)c4ccco4)C3c3ccc(O)cc3)sc2c1 (configuration not stated) | 11.0 | 17.5 | 84.5* | -1.2 | 80.8* | 43.3*
CCCCC[C@@H]1C=C(C(=O)O)[C@H](c2ccc(Cl)cc2)N1S(=O)(=O)c1ccc(C)cc1 | 0.9 | 7.7 | 79.0* | -8.5 | 64.4* | 28.0*
Cc1ccc(NC(=O)C(C)OC(=O)c2ccc(NS(=O)(=O)c3ccc(F)c(F)c3)cc2)cc1 (configuration not stated) | 5.6 | 5.7 | 58.2* | 28.1* | 67.3* | 20.0*
CCC(C)N1CCC2(CC1)N=c1c(c3c4c5c(C)c(O)c3c(O)c1=NC(=O)C(C)=CC=C[C@H](C)[C@H](O)[C@@H](C)[C@@H](O)[C@@H](C)[C@H](OC(C)=O)[C@H](C)[C@@H](OC)C=CO[C@@](C)(O5)C4=O)N2 (some centres not stated) | 6.6 | 3.4 | 8.2 | -3.5 | nt | nt
Cc1ccc(S(=O)(=O)NC(=O)COc2cc(C)ccc2C(C)C)cc1 | -3.9 | 0.1 | 35.6* | 0.6 | 18.3 | 2.9
Cc1cccc(Cl)c1NC(=O)NCCCN1CCOCC1 | nt | nt | 4.9 | nt | nt | nt
CN(C)c1ccc(/C=C(/NC(=O)c2ccccc2)C(=O)NCCCn2ccnc2)cc1 | -90.5 | 2.3 | nt | -1.6 | nt | nt
Cc1ccc(S(=O)(=O)Nc2nc(C)c(C(=O)Nc3ccccc3)s2)cc1 | -7.4 | 2.1 | 36.0* | -9.6 | 19.2 | 2.1
Cc1cc(Br)cn2c(Cc3ccccc3C(F)(F)F)c(-c3cccc(Br)c3)nc12 | 14.4 | 19.8 | 46.9* | nt | 6.9 | 2.9
COc1ccccc1CCn1cnc(-c2ccc(F)cc2)c1C(C)C | nt | nt | -1.0 | nt | nt | nt
COc1ccc(-c2cc3ccccc3cn2)cc1 | 5.1 | -4.8 | -3.4 | -33.8 | nt | nt
Nn1c(SCC(=O)Nc2ccccc2-c2ccccc2)nnc1-c1cc(-c2ccc(F)cc2)n[nH]1 | nt | nt | 6.8 | nt | nt | nt
O=C(Nc1ccc2c(c1)Cc1ccccc1-2)NC1CCCCN(Cc2ccc(Cl)cc2)C1=O (configuration not stated) | nt | nt | 12.8 | nt | nt | nt
